Consider 115 compounds from PubChem BioAssay AID1001 (Sanford-Burnham Center for Chemical Genomics, 2008).

The whole screen tested about 200,000 compounds, of which about 50 (0.03%) were called active. Only a selection was taken, and actives are over-represented in it overall. Entries with a potency or affinity are not part of this list. A number with no mark means an inactive call. No rule for the calls is given here.

In this assay the target is Alkaline phosphatase, tissue-nonspecific isozyme (Homo sapiens) (UniProt P05186). In words: human TNAP enzyme activators, primary screen, biochemical, luminescent, no phosphate acceptor, uHTS (AID 1001). The settings on record: purified TNAP, luminescent activation assay, at 20 µM, hits give high values.
Sequence of Alkaline phosphatase, tissue-nonspecific isozyme (Homo sapiens) (P05186 whole entry, looked up): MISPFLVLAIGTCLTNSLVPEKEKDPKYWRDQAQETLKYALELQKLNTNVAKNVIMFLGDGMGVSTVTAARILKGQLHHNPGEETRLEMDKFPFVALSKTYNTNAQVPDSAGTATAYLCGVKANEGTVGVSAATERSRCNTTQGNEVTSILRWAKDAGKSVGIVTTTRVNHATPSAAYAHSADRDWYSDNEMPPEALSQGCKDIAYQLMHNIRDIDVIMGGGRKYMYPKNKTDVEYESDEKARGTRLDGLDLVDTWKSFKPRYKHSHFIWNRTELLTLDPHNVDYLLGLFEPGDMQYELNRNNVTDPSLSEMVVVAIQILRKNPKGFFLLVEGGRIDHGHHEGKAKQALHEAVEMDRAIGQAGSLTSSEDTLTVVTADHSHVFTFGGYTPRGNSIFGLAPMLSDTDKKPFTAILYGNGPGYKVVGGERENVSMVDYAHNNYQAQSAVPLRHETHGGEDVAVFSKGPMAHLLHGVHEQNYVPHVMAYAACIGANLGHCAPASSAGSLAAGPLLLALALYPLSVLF
`CCOC(=O)N1CCC(NC(=O)CSc2cc(=O)n(CC)c3ccccc23)CC1`: the activation fold was 1.2.
With `COC(=O)c1ccc(N=Cc2c(C(F)(F)F)[nH][nH]c2=O)cc1`, the activation fold was 0.8.
With `COC(=O)c1ccc2nc(Nc3nc4ccc(F)cc4s3)sc2c1`, the activation fold is 1.2.
In the case of `O=C1c2ccc(Br)cc2C(=O)N1c1ccc(Cc2ccncc2)cc1`, the activation fold is 1.1.
In the case of `CCOC(=O)c1ccc(NCc2ccc3c(c2)OCO3)cc1`, the activation fold is 1.
Then `O=C(CCN1C(=O)/C(=C/c2ccccc2)SC1=S)NNC(=O)c1cccnc1`, with 1.6; and `CCCCCCCC(=O)NNC(=O)c1ccc(F)cc1`, with 2.1.
Under `COc1ccccc1CNC(=O)Cc1ccc(Br)cc1` stands 1.2.
Regarding `Cc1nn(C)cc1/C=C/C(=O)c1ccccc1`, the activation fold was 1.1.
For `Cc1cc2oc(=O)cc(CN3CCN(Cc4ccccc4)CC3)c2cc1Cl`, the activation fold was 1.
Then `Cn1c(N/N=C2\CCCc3ccccc32)nc2c1c(=O)n(Cc1ccccc1)c(=O)n2C`, with 2.9; and `CC(=O)c1ccc(NC(=O)COc2ccc3c(c2)OCO3)cc1`, with 1.1; and `Cc1nn(CC(=O)NC2C(=O)N3C(C(=O)O)=C(CSc4nnnn4C)CSC23)cc1Br` (stereo not given), with 1.2.
As to `Cn1cc(Cl)c(C(=O)NC2CCCCCC2)n1`, the activation fold is 1.2.
Then `Cn1c(=O)c2c(nc(NCc3ccco3)n2C)n(C)c1=O`, with 1.1.
Turning to `CC(C)CCC(C(=O)O)C(C)CC(=O)NNC(=O)c1ccco1` (stereo not given), the activation fold was 1.1.
`CCOc1cc(-n2cnnn2)c(OCC)cc1NC(=O)c1cnccn1`: the activation fold is 1.1.
`O=C(NCCCN1CCCC1=O)c1ccc(OCc2ccccc2)cc1`: the activation fold is 1.1.
Turning to `CC(=O)OCCCN1C(=O)c2ccc(Br)cc2C1=O`, the activation fold is 1.
`CCn1cc(S(=O)(=O)CC(=O)Nc2ccc3c(c2)OCCO3)c2ccccc21`: the activation fold is 1.1.
For `Cc1cc(C)cc(CC(Cc2nc3ccccc3[nH]2)c2nc3ccccc3[nH]2)c1` (stereo not given), the activation fold was 1.6.
In the case of `O=C(COc1ccc(Cl)cc1)NCc1nnc(SCC(=O)NCCc2ccccc2)o1`, the activation fold was 1.1.
Take `COc1ccc(C(C)=O)c(Oc2nc(CN3CCOCC3)nc3scc(-c4cccs4)c23)c1`: the activation fold is 1.
Turning to `COc1ccc2nc(Nc3nc(CSc4nc5ccccc5[nH]4)cc(=O)[nH]3)nc(C)c2c1`, the activation fold is 2.4.
Then `CCOC(=O)/C(N=Nc1sc(C(=O)OCC)c(C)c1C(=O)OCC)=C(\C)O`, with 1; and `CCc1ccc2oc(-c3ccc(OC)cc3)cc(=Nc3c(C)n(C)n(-c4ccccc4)c3=O)c2c1`, with 0.9; and `O=C(CN1C(=O)S/C(=C\c2ccccc2)C1=O)NNC(=O)c1ccccc1O`, with 2.2.
Then `O=C(CN1CCOCC1)NCCC12CC3CC(CC(C3)C1)C2`, with 1.2; and `Cn1c(C(=O)NCC2CCCO2)cc2c(=O)n(C)c3ccccc3c21` (stereo not given), with 1.1.
Consider `CC(C)C(OC(=O)C1=Cc2ccccc2OC1)C(=O)NC1CCCC1` (stereo not given), for which the activation fold was 1.2.
Under `Cc1cc(C)c(-c2csc(NC(=O)C3=NN(c4ccccc4)C(=O)CC3)n2)c(C)c1` stands 0.9; under `Cc1ccccc1NC(=O)c1ccc(S(=O)(=O)C(F)F)cc1`, 1.1.
In the case of `O=C(OCC1O[C@@H](OC(=O)c2cc(O)c(O)c(O)c2)[C@@H](OC(=O)c2cc(O)c(O)c(O)c2)[C@@H](OC(=O)c2cc(O)c(O)c(O)c2)[C@@H]1OC(=O)c1cc(O)c(O)c(O)c1)c1cc(O)c(O)c(O)c1` (stereo not given in full), the activation fold was 3 (active).
For the compound `CCOc1ccc(N(C(=O)c2cnsn2)C(C(=O)NC2CCCCC2)c2ccncc2)cc1` (stereo not given), the activation fold was 1.2.
Consider `COCCNC(=S)N/N=C(\C)c1ccccc1OC`, for which the activation fold is 1.1.
Turning to `O=S1(=O)NC2CCCCCN2c2ccc(F)cc21` (stereo not given), the activation fold is 1.1.
Take `CCc1ccc(CNC(=O)Cn2nc(-c3ccccc3)ccc2=O)cc1`: the activation fold is 1.
Consider `Cn1cccc1C(=O)C(=O)Nc1ccccc1C(F)(F)F`, for which the activation fold is 1.2.
Then `OCCCN1c2ccccc2Nc2nnc(-c3ccccc3)cc21`, with 1.5.
On to `CC(C)N1CCC2(CC1)C(C#N)=C(N)NC(S)=C2C#N`, for which the activation fold is 5.8 (active).
Consider `CCNC(=S)NNC(=O)c1cc(C)nc2ccccc12`, for which the activation fold was 1.7.
With `O=C(CSc1nnc(-c2ccncc2)n1Cc1ccccc1)NCCc1ccccc1`, the activation fold is 1.2.
For the compound `C/C(=N\Nc1ccc(C(=O)O)cc1)c1nc2ccccc2n1C`, the activation fold is 0.9.
Turning to `CC(/C=N/NC(=O)Cc1cccs1)=C\c1ccccc1`, the activation fold is 1.
In the case of `Cc1sc2nc(-c3ccccn3)[nH]c(=O)c2c1-c1ccccc1`, the activation fold is 1.4.
Turning to `COC(=O)c1ccc(/C=C2\N=C(SC)SC2=O)cc1`, the activation fold was 1.1.
Turning to `Clc1ccc(-c2nc3ccccn3c2CN2CCCCC2)cc1`, the activation fold is 1.1.
Take `CNC(=O)N(O)C1N(C)C(=O)N(Cc2ccccc2)C1(C)C` (stereo not given): the activation fold was 1.1.
Take `CCOC(=O)CSc1nnc(NCC(=O)OC(C)C)c(=O)[nH]1`: the activation fold is 1.2.
Consider `CCc1cc2c(=O)[nH]c(-c3ccccn3)nc2s1`, for which the activation fold is 1.8.
For the compound `Cc1c(-n2cccc2C=O)cccc1[N+](=O)[O-]`, the activation fold was 1.6.
As for `Cc1ccc(C)c(NC(=O)CS(=O)(=O)c2c[nH]c3ccccc23)c1`, the activation fold is 1.
As for `CCn1c(CNc2ccc(C(=O)O)cc2)nc2ccccc21`, the activation fold is 1.1.
Take `Cn1c(=O)c2c(ncn2CC(=O)N/N=C/c2ccco2)n(C)c1=O`: the activation fold was 1.1.
Consider `CNC(=S)NNC(=O)c1ccc2c(c1)OCO2`, for which the activation fold was 1.6.
Then `CCCCC(=O)Nc1ccc(C(=O)OC2CCCCC2)cc1`, with 1; and `CCSC1=C(C#N)C2(CCCC2)C(C#N)=C(N)N1`, with 1; and `O=C(O)c1ccc(CNC(=O)c2ccc(C(F)(F)F)cc2)cc1`, with 1.
Then `Cc1ccc(-c2csc(NC(=O)CSC3=NCCS3)n2)cc1`, with 1.1.
Then `CCOc1ccccc1-c1c2cc(O)c(=O)cc-2oc2cc(O)c(O)cc12`, with 0.6; and `Cc1nc(N2CCN(C(c3ccccc3)c3ccccc3)CC2)nc2c1C(=O)CCC2`, with 1.1.
`COc1ccc(C(=O)N/C(=C\c2ccccc2)C(=O)NC(CC(C)C)C(=O)O)cc1` (stereo not given): the activation fold was 1.1.
`Cc1nc(Nc2nc(CSc3nc4ccccc4[nH]3)cc(=O)[nH]2)nc2ccccc12`: the activation fold was 2.5.
As for `O=S(=O)(Nc1ccc2c(c1)OCO2)c1ccccc1`, the activation fold is 1.1.
As for `Fc1ccc(C2CC(c3ccc(F)cc3)n3ncnc3N2)cc1` (stereo not given), the activation fold is 1.1.
For `C=CCNC(=S)NNC(=O)C(CCCC)CC(C)O` (stereo not given), the activation fold is 1.7.
For the compound `Cc1cccc2sc(NC(=O)CN(C)S(=O)(=O)c3ccc(Br)s3)nc12`, the activation fold is 1.
`CC(C)CCN1CC(O)=C(c2nc3ccccc3[nH]2)C1=N`: the activation fold was 2.
Turning to `O=C(CSc1nnc(-c2ccccc2)n1-c1ccc(Cl)cc1)N/N=C/c1ccco1`, the activation fold is 1.
Consider `CCCCNC(=O)CCC(=O)NNc1nc2ccccc2c2nc(-c3ccccc3)nn12`, for which the activation fold was 1.6.
For `O=C(CCC(=O)NNc1nc2ccccc2c2nc(-c3ccccc3)nn12)NCCCN1CCCC1=O`, the activation fold was 1.1.
On to `Cc1cccc(NCc2nc(-c3ccccc3)no2)c1`, for which the activation fold was 1.1.
For `O=C(CSc1nnc(C2COc3ccccc3O2)o1)Nc1nccs1` (stereo not given), the activation fold was 1.2.
As for `Cc1ccc(S(=O)(=O)NNC(=O)C(=O)NNc2ccccn2)cc1`, the activation fold was 2.9.
On to `CCCC(Oc1ccc(Br)cc1)c1nc2c3cc(OC)c(OC)cc3nc(=S)n2[nH]1` (stereo not given), for which the activation fold was 1.2.
Under `CC(C)N1CC(O)=C(c2nc3ccccc3[nH]2)C1=N` stands 1.4.
Under `COc1ccc(NC(=S)N2CCCC2c2ccc(OC)c(OC)c2)cc1` (stereo not given) stands 0.9; under `Cc1ccc(/C=N/NC(=O)c2nn(C)cc2Cl)cc1`, 1.1.
As to `OCCNc1ncnc2c1c(-c1ccccc1)c(-c1ccccc1)n2Cc1ccco1`, the activation fold is 1.1.
In the case of `Cc1sc(NC(=O)CSc2nnc(COc3ccc(Cl)cc3)n2C)c(C#N)c1C`, the activation fold was 1.1.
Turning to `Cc1cc(C)c(NC(=O)CN2CCN(C)CC2)c(C)c1`, the activation fold is 1.2.
As for `CCN1/C(=C/C(C)=C/c2sc3ccccc3[n+]2CC)Sc2ccccc21`, the activation fold was 0.4.
As to `CN(C)CCNC(=O)c1ccc(-c2nn(C)c(=O)c3ccccc23)cc1`, the activation fold is 1.1.
For the compound `N=c1c2c(-c3ccccc3)c(-c3ccccc3)n(Cc3ccco3)c2ncn1CCCn1ccnc1`, the activation fold was 2.7.
As for `COC(=O)c1cc(O)c(O)c(O)c1`, the activation fold was 1.
Consider `O=C(NC1CCCCC1)C1CCN(C(=O)c2ccc(-c3ccccc3)cc2)CC1`, for which the activation fold was 1.1.
Consider `Cc1c2cc(O)c(=O)cc-2oc2cc(O)c(O)cc12`, for which the activation fold was 0.4.
Then `CSC1=C(C#N)C2(CCCC2)C(C#N)=C(N)N1`, with 1.1; and `C=CCN(CC=C)C(=O)C1CCC(C(=O)N(CC=C)CC=C)CC1` (stereo not given), with 1; and `Cc1cc(N2CCCCC2)nc(N)n1`, with 1.1.
Then `CC(=O)c1sc(NC(=O)C(C)(C)C)nc1C`, with 1.1.
Regarding `O=C(O[C@@H]1OC2COC(=O)c3cc(O)c(O)c(O)c3-c3c(cc(O)c(O)c3O)C(=O)O[C@@H]([C@H]1O)[C@@H]2O)c1cc(O)c(O)c(O)c1`, the activation fold was 1.3.
In the case of `Clc1ccc(OCCn2ccnc2)c(Cl)c1`, the activation fold was 1.
Regarding `Cn1cc(Cl)c(C(=O)NC2CCCC2)n1`, the activation fold is 1.1.
Then `CCN(CC)c1ccc(N=Cc2ccc(N(CC)CC)cc2O)cc1`, with 6 (active).
Then `O=C(Nc1ccccc1-c1ccccc1)NC1CC2CCCC(C1)N2Cc1ccc(F)cc1` (stereo not given), with 2.7.
On to `O=C1N(CCCCN2C(=O)C3(OCCO3)c3ccccc32)c2ccccc2C12OCCO2`, for which the activation fold was 1.2.
For the compound `COc1ccc(/C=C2\SC(=O)N(CC(=O)NNC(=O)c3ccccc3O)C2=O)cc1OC`, the activation fold was 2.4.
Under `C/C(=N\NC(=O)c1ccc(Cn2cc([N+](=O)[O-])cn2)o1)c1cccc(NC(=O)C(C)C)c1` stands 1.1; under `CC(C)C(=O)NNC(=O)c1ccccn1`, 1.2; under `CCNC(=S)NC1CC2CCC(C1)N2Cc1ccccc1` (stereo not given), 1.
As for `COC(=O)Cn1c(CN2CCC(Cc3ccccc3)CC2)nc2c1c(=O)n(C)c(=O)n2C`, the activation fold was 1.1.
Turning to `CCCCN1CNC(=S)N(Cc2ccccc2)C1`, the activation fold was 0.9.
Under `COCCCNC(=O)CCC(=O)NNc1nc2ccccc2c2nc(-c3ccccc3)nn12` stands 2.3; under `Cc1ccc(NC(=O)c2cccc(S(C)(=O)=O)c2)cc1`, 1.1.
On to `CC(=O)NNc1ncnc2c1cnn2-c1ccc(C)c(Cl)c1`, for which the activation fold is 2.2.
Take `Cc1cc2cc3c(cc2nc1SCC(=O)O)CCC3`: the activation fold was 1.
As to `CC(C)CC(CC(C)C)=NNC(=O)c1ccc2c(c1)OCO2`, the activation fold was 1.1.
For the compound `Cc1coc(C)c1C(=O)CC1(O)C(=O)N(CCc2ccccc2)c2ccccc21` (stereo not given), the activation fold was 1.1.
Then `O=C(NCCCn1ccnc1)/C(=C\c1cccnc1)NC(=O)c1ccccc1F`, with 1; and `CC1CCCN(c2nc3ccccc3nc2C(C#N)C(=O)OC2CCCCC2)C1` (stereo not given), with 1; and `Cn1c(NCCCO)nc2c(c1=O)C1(CCCCC1)Cc1ccccc1-2`, with 1.
With `COc1ccc(-n2cc(CNCCc3nc(C)cc(C)n3)c(-c3ccccc3Cl)n2)cc1`, the activation fold was 1.
With `Cc1cc([N+](=O)[O-])nn1CC(=O)Nc1ccc(F)cc1`, the activation fold was 1.1.
Then `COC(=O)c1sccc1NC(=O)Cn1nnc(-c2ccc(C)cc2)n1`, with 1.
